# The campaign covered roughly 39,000 compounds. About 3,300 (8.5%) were called active. The entries come from a sample that favours actives as a whole.
# System: HepG2
# Experiment: cytotoxicity call (relative viability < 0.9)
# Settings: 10 µM
row,Structure (SMILES),cytotoxicity call
1,C[C@@H]1CN([C@@H](C)CO)C(=O)c2cc(NC(=O)Cc3ccccc3)ccc2O[C@@H]1CN(C)Cc1ccc(-c2ccccc2)cc1,active
2,COc1ccc2c3c([nH]c2c1)[C@H](CO)N(C[C@]13CCN(CC1)C(=O)Nc1ccccc1)C(=O)Nc1ccc(cc1)F,active
3,C[C@@H]1CN([C@@H](C)CO)C(=O)c2cc(NC(=O)C3CC3)ccc2O[C@H]1CN(C)Cc1ccc(Oc2ccccc2)cc1,inactive
4,CC(=O)OCC(=O)O[C@@H]1[C@H]2[C@@H](OC(=O)c3ccccc3)[C@@H](C)C[C@]2(O)[C@H](OC(C)=O)[C@@]2(C)[C@H](OC(C)=O)[C@]1(OC(C)=O)C[C@H]1C(=O)C(C)(C)C[C@@H]12,inactive
5,Cc1noc(C)c1S(=O)(=O)Nc1ccc2c(c1)C(=O)N([C@H](C)CO)C[C@H](C)[C@@H](CN(C)S(=O)(=O)c1cccs1)O2,inactive
6,Cc1ccc(S(=O)(=O)N(C)C[C@@H]2OCCCC[C@@H](C)Oc3ccc(NC(=O)NC4CCCCC4)cc3C(=O)N([C@@H](C)CO)C[C@@H]2C)cc1,inactive
7,C[C@H]1CN([C@@H](C)CO)S(=O)(=O)c2ccc(C3=CCCCC3)cc2O[C@@H]1CN(C)C(=O)C1CCOCC1,inactive
8,CSc1cccc2sc(Nc3ccc(Cl)cc3)nc12,inactive
9,C[C@@H]1CN([C@@H](C)CO)S(=O)(=O)c2ccc(C3=CCCC3)cc2O[C@H]1CN(C)S(=O)(=O)c1ccc(F)cc1,inactive
10,C[C@H](CO)N1C[C@H](C)[C@H](CN(C)Cc2ccc(-c3ccccc3)cc2)Oc2ccc(NC(=O)NC3CCCCC3)cc2C1=O,inactive
11,C[C@H](CO)N1C[C@H](C)[C@@H](CN(C)S(=O)(=O)c2ccccc2F)Oc2cc(C#Cc3cccc(F)c3)ccc2S1(=O)=O,inactive
12,C[C@H](CO)N1C[C@H](C)[C@H](CN(C)Cc2ccc(Cl)c(Cl)c2)Oc2c(NC(=O)Nc3ccc(C(F)(F)F)cc3)cccc2C1=O,inactive
13,COc1ccc(CN(C)C[C@@H]2OCCCC[C@@H](C)Oc3ccc(NS(=O)(=O)c4c(C)noc4C)cc3C(=O)N([C@H](C)CO)C[C@H]2C)cc1,inactive
14,C[C@@H]1CCCCO[C@@H](CN(C)Cc2ccc(Cl)c(Cl)c2)[C@H](C)CN([C@@H](C)CO)C(=O)c2cc(NS(=O)(=O)c3cccs3)ccc2O1,inactive
15,O=C1C=C(O)C(=O)c2ccccc21,inactive
16,C[C@H]1CN([C@@H](C)CO)C(=O)c2cc(NC(=O)CCC(F)(F)F)ccc2O[C@H]1CN(C)C(=O)Nc1ccc(C(F)(F)F)cc1,active
17,C[C@@H]1CN([C@@H](C)CO)C(=O)c2cc(NS(C)(=O)=O)ccc2O[C@@H](C)CCCCO[C@@H]1CN(C)S(=O)(=O)c1cn(C)cn1,inactive
18,CC=C1C2C=C(C)CC1(N)c1ccc(=O)[nH]c1C2 (stereo not given),inactive
19,Cc1noc(C)c1NC(=O)N[C@@H]1CC[C@H](CC(=O)NCCCN(C)C)O[C@H]1CO,inactive
20,NC(=S)Nc1ccncc1,inactive

row,Structure (SMILES),cytotoxicity call
1,COc1ccc(NC(=O)N(C)C[C@H]2Oc3ccc(NC(=O)CCCCCC(=O)Nc4ccccc4N)cc3CC(=O)N([C@@H](C)CO)C[C@@H]2C)cc1,inactive
2,C[C@@H]1CCCCO[C@H](CN(C)CC2CC2)[C@H](C)CN([C@@H](C)CO)C(=O)c2cc(NC(=O)Nc3ccccc3)ccc2O1,inactive
3,C[C@@H]1CN([C@@H](C)CO)C(=O)c2cc(NS(=O)(=O)c3cn(C)cn3)ccc2O[C@@H](C)CCCCO[C@@H]1CN(C)C(=O)Nc1cccc2ccccc12,active
4,COc1ccc(Br)cc1S(=O)(=O)NC(=O)/C=C/c1ccccc1Cc1ccc2ccccc2c1,inactive
5,C[C@@H]1CN([C@@H](C)CO)S(=O)(=O)c2ccc(C#Cc3ccncc3)cc2O[C@H]1CN(C)S(=O)(=O)c1ccccc1,active
6,COc1ccc(S(=O)(=O)Nc2ccc3c(c2)CC(=O)N([C@@H](C)CO)C[C@@H](C)[C@H](CN(C)C)O3)cc1,inactive
7,Cc1ccc(S(=O)(=O)Nc2ccc3c(c2)C(=O)N([C@@H](C)CO)C[C@H](C)[C@H](CN(C)C(=O)Nc2cccc4ccccc24)O3)cc1,inactive
8,CC(C)NC(=O)Nc1ccc2c(c1)CC(=O)N([C@H](C)CO)C[C@H](C)[C@@H](CN(C)S(=O)(=O)c1ccccc1)O2,inactive
9,O=C(OC[C@H]1O[C@@H](OC(=O)c2cc(O)c(O)c(O)c2)[C@H](OC(=O)c2cc(O)c(O)c(O)c2)[C@@H](OC(=O)c2cc(O)c(O)c(O)c2)[C@@H]1OC(=O)c1cc(O)c(O)c(O)c1)c1cc(O)c(O)c(O)c1,active
10,N#C[C@H](N)c1ccc(Cl)cc1,inactive
11,COc1ccc(C(C)=O)c(O)c1,inactive
12,C[C@@H]1CN([C@@H](C)CO)C(=O)c2cccc(NS(=O)(=O)c3cn(C)cn3)c2O[C@@H]1CN(C)Cc1ccc(C(=O)O)cc1,inactive
13,Cc1noc(C)c1NC(=O)N(C)C[C@H]1Oc2ccc(NC(=O)Cn3cnnn3)cc2C(=O)N([C@H](C)CO)C[C@@H]1C,inactive
14,COCC(=O)Nc1ccc2c(c1)OC[C@@H](C)N(C(=O)Cc1ccccn1)C[C@H](C)[C@@H](OC)CN(C)C2=O,inactive
15,C[C@@H]1CCCCO[C@@H](CN(C)Cc2ccc(Cl)c(Cl)c2)[C@H](C)CN([C@@H](C)CO)C(=O)c2cc(NS(=O)(=O)c3ccc(F)cc3)ccc2O1,active
16,C[C@@H]1CCCCO[C@H](CN(C)Cc2ccc3c(c2)OCO3)[C@H](C)CN([C@@H](C)CO)C(=O)c2cc(NS(=O)(=O)c3ccc(Cl)cc3)ccc2O1,active
17,C[C@@H]1CN([C@H](C)CO)C(=O)Cc2cc(NC(=O)Nc3cccc4ccccc34)ccc2O[C@H]1CN(C)CC1CCCCC1,inactive
18,COc1ccc(S(=O)(=O)Nc2ccc3c(c2)C(=O)N([C@@H](C)CO)C[C@H](C)[C@@H](CN(C)Cc2ccc4c(c2)OCO4)OCCCC[C@@H](C)O3)cc1,inactive
19,C[C@H]1CN([C@@H](C)CO)C(=O)c2cc(NC(=O)CCN3CCOCC3)ccc2O[C@@H]1CN(C)C(=O)NC1CCCCC1,inactive
20,CC1=NCCN1,inactive

# Source: the antibiotic and cytotoxicity screens of Wong et al. (2023)
